# Compounds with a hit are over-represented: about 3.3% of the library has one in this group of screens.
# Sm TGR inh: qHTS Assay for the Inhibitors of Schistosoma Mansoni Peroxiredoxins; AID 485364, 2010; Potency, µM (top dose mostly 114 µM), hits mostly inhibitors; purified TGR, DTNB reduction, TNB absorbance 405 nm; hit rate 3% among 360,000; Schistosoma mansoni thioredoxin glutathione reductase (TGR), Q962Y6; also: nearly all actives have a fitted effect of over 60% in size
#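 First, TGR (20 nM dispensed) and NADPH were mixed with compound. Second, a 15 min room-temperature incubation followed. Third, further NADPH and then DTNB were added to start the reaction. Finally, TNB absorbance was monitored kinetically.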
# Giardia FBPA inh: qHTS Assay for Inhibitors of Fructose-1,6-bisphosphate Aldolase from Giardia Lamblia; AID 2451, 2010; A8B2U2; Potency, µM (titrated, usually from 59.6 µM), hits mostly inhibitors; purified Giardia FBPA; hit rate 0.71% among 290,000; also: nearly all actives have a fitted effect of over 55% in size
#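 40 nM FBPA preincubated 10 min at RT with compound (up to 57.5 uM final), then substrate plus GAPDH/TPI/NAD/arsenate coupling and diaphorase/resazurin added. Fluorescence read after 20 min at RT, 525/598 nm.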
# LmPK inh: qHTS Assay for Inhibitors of Leishmania Mexicana Pyruvate Kinase (LmPK). Q27686. purified LmPK, Kinase-Glo ATP luminescence, 1 h. Potency, µM (titrated, usually from 57.5 µM), usual class: inhibitors. hit rate 0.37% among 290,000. AID 1721, 2009
# Target sequence (Q27686 whole entry, looked up): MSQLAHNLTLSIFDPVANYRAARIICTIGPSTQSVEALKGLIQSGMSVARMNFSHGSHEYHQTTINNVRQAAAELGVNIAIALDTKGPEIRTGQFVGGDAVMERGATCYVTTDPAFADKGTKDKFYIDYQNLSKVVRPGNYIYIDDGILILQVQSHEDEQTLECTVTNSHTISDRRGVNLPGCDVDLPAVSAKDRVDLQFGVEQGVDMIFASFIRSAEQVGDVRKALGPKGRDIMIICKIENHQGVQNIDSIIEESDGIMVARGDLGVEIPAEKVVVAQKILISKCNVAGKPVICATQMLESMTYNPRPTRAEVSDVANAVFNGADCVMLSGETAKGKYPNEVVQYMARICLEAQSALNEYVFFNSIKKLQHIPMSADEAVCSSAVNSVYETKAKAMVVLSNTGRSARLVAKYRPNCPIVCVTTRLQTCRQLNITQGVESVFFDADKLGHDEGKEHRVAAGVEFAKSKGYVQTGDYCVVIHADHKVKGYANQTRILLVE
#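 Screened at intermediate enzyme activity to detect both inhibitors and activators: LmPK at 0.1 nM, with a 0.5 nM enzyme column as activation reference. PEP 0.5 mM, ADP 0.1 mM; ATP detected by luminescence after 1 h.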
# RE007 growth inh: qHTS Assay for Inhibitors of the HIV-1 protein Vpr; S. pombe RE007 Vpr strain, BacTiter-Glo ATP luminescence, 24 h; Potency, µM (doses to about 92.2 µM), hits mostly inhibitors; hit rate 0.21% among 360,000; active = well fitted falling curve with a large enough effect; inconclusive = small, poorly fitted or top-dose-only effect; inactive = no such curve, though single readings can be large or run the other way; also: nearly all actives have a fitted effect of over 50% in size
#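 Fission yeast RE007 carrying one integrated HIV-1 vpr copy, seeded at OD 0.01 in PMG+AL medium with 23 nL pinned compound. Grown 24 h at 30 degrees; viability read by BacTiter-Glo luminescence after 5 min.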
# TbPYK inhibitor: qHTS of Trypanosoma Brucei Inhibitors. AID 624173, 2012. Potency, µM (top dose mostly 76.8 µM), actives largely listed as inhibitors. hit rate 0.12% among 410,000. pyruvate kinase (Trypanosoma brucei), Q57TT1. TbPYK enzyme, Kinase-Glo Plus ATP luminescence, 45 min; also: nearly all actives have a fitted effect of over 50% in size
#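 Luminescent Kinase-Glo Plus end-point after 45 min room-temperature reaction of T. brucei pyruvate kinase started with 130 uM ADP (final). Buffer TEA 50 mM pH 7.2 with KCl, MgCl2, BSA, Tween-20; titration-based qHTS with fitted concentration-effect curves.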
# Numbers stand for hits; - = inactive; ? = inconclusive; . = no result shown; ! = not confirmed by another sample; [ ] = dose if it differs, or a comment. Unless noted, calls follow the shape of the dose curve; as a rule, active = well fitted curve in the direction sought with a large enough effect; inconclusive = small, poorly fitted or top-dose-only effect, or another doubt; inactive = no such curve, though single readings can be large; an effect the other way counts as inactive or inconclusive.
SMILES,Sm TGR inh,Giardia FBPA inh,LmPK inh,RE007 growth inh,TbPYK inhibitor
COc1ccc(C(=O)Nc2nc3n(n2)C(c2ccc(Cl)cc2)C=C(c2ccccc2)N3)cc1OC (stereo unspecified),22.4µM,.,.,.,-
O=C1CC(=O)N(Cc2ccco2)C(=S)N1,1.78µM,-,-,-,-
CC(=O)Nc1cc(NC(C)=O)c(CC(C)C)s1,-,-,-,-,-
CCOc1ccc(C(=O)/C=C/c2ccc(SC)cc2)cc1,-,-,-,-,-
CCN(CC)N=Nc1ccc(S(=O)(=O)Nc2nc(C)cc(C)n2)cc1,11µM!,-,-,-,-
Cc1ccccc1-n1c([C@@H]2C[C@H]2c2ccccc2)n[nH]c1=S,-,-,11µM,-,?
NC(=O)c1ccsc1NC(=O)CCS(=O)(=O)c1ccc(Cl)cc1,3.2µM,.,.,-,-
O=C1c2cccc3c([N+](=O)[O-])ccc(c23)C(=O)N1O,-,-,-,.,-
COC(=O)c1ccc(CSc2ccc3nnc(-c4ccc(OC)cc4)n3n2)o1,?,-,-,.,.
CC1=NN(c2ccccc2)C(=O)/C1=C/C=C/c1ccc(N(C)C)cc1,-,-,14.1µM,-,?
Cc1nn(C(C)c2n[nH]c(=S)n2-c2cccc(Cl)c2)c(C)c1[N+](=O)[O-] (stereo unspecified),-,-,-,-,?
CC(=O)OCC12CC(OC(=O)CC(C)C)C(C)=CC1OC1C(O)C(OC(C)=O)C2(C)C12CO2 (stereo unspecified),.,.,.,5.62µM,-
Cc1ccc(C)c(N2CCN(C(=O)c3ccc4nc(N5CCOCC5)sc4c3)CC2)c1,-,.,-,-,-
Cn1c(N)c(C(=O)CCl)c(=O)n(C)c1=O,25.1µM,-,-,-,-
C#CCNC(=O)C1=C[C@H](C2CCCCC2)C[C@H](OCc2ccc(CO)cc2)O1,20µM,-,-,-,-
O=[N+]([O-])c1cc2oc3c(c2c(C=NCc2ccncc2)c1O)CCCC3,?,?,14µM,?,?
COc1ccccc1C(=O)NC(=S)Nc1cccc2cc(O)ccc12,.,.,.,-,-
O=C(COC(=O)c1ccc(S(=O)(=O)NCc2ccco2)cc1)NCCC1=CCCCC1,45µM,-,-,-,-
COc1ccc(NC(=O)CSc2oc(-c3ccc(C)cc3)nc2S(=O)(=O)c2ccc(C)cc2)c(OC)c1,50µM,.,.,.,-
CN(CCOc1ccccc1)CC(=O)Nc1cccc(Br)c1,-,?,-,-,-
Cc1ccc(C(=O)O)cc1NC(=S)NC(=O)C(c1ccccc1)c1ccccc1,56.2µM,-,-,-,-
COc1ccc2nc3oc(C(=O)N4CCN(c5cc(C)ccc5C)CC4)cc3cc2c1,89.1µM,.,.,.,-
O=S(=O)(c1ccc(Cl)cc1)c1cc(O)ccc1O,11.2µM,-,-,-,-
Cc1ccc(S(=O)(=O)N2CCN(C(=O)c3cccc(F)c3)CC2)cc1,-,-,-,-,-
c1ccc(-c2ncc3ccccn23)cc1,39.8µM,?,-,-,-
SMILES,Sm TGR inh,Giardia FBPA inh,LmPK inh,RE007 growth inh,TbPYK inhibitor
COc1ccc(N2C(=O)CC(Sc3nnnn3-c3ccc(F)cc3)C2=O)cc1 (stereo unspecified),.,-,-,15.8µM,-
O=C(Cc1ccc(F)cc1)NC1CC(=O)N(c2ccc3c(c2)OCCO3)C1 (stereo unspecified),-,.,.,.,-
COc1ccc(OC)c(-n2c(-c3cccc(C)c3)n[nH]c2=S)c1,-,-,?,-,2.5µM
Cc1nc(-c2ccccc2)sc1-c1ccc(SCC(=O)NCc2ccc(F)cc2)nn1,-,.,.,.,-
Cc1ccccc1Nc1cc2ccccc2c(=O)[nH]1,3.2µM,?,-,-,-
CC(C)CCNC(=O)CCc1nnc(Cc2c[nH]c3ccccc23)o1,12.6µM,-,-,-,-
O=C(CCNC(=O)c1ccccc1Cl)NCCc1ccc(Cl)cc1,-,-,-,-,-
COC(=O)CSc1nc2c(c(-c3ccco3)c1C#N)CCCC2,3.2µM,-,-,-,?
O=C1c2cccc3c([N+](=O)[O-])ccc(c23)C(=O)N1c1ccccn1,20µM,.,-,28µM,-
COc1ccc(-c2cc(C(F)(F)F)nc(S(=O)(=O)CCCC(=O)Nc3cccc(O)c3)n2)cc1OC,35µM,-,-,-,-
CC(C)C1NC(C(=O)O)Cc2c1[nH]c1ccccc21 (stereo unspecified),?,?,-,-,-
Nc1c(Cl)ncnc1N/N=C/c1ccccn1,?,-,-,?,-
COc1ccc(NC(=O)COC(=O)c2ccc([N+](=O)[O-])o2)cc1Cl,25µM,?,-,-,-
Cc1ccccc1-n1c(-c2cccnc2)n[nH]c1=S,-,?,11µM,-,?
O=C(C[n+]1ccc2ccccc2c1)c1cccc2ccccc12,25µM,-,-,-,-
O=C(NC(=S)Nc1cccc2cc(O)ccc12)c1ccco1,10µM,-,-,-,-
Cc1ccccc1NC(=O)c1c(C)[nH]c(=S)c(C#N)c1-c1ccco1,-,-,-,-,-
Cc1nnn(-c2nonc2N)c1C(=O)N/N=C/c1cccc2ccccc12,-,-,-,-,-
CCOc1ncccc1C(=O)OCC(=O)c1ccccc1Br,-,-,-,-,-
COc1ccccc1NS(=O)(=O)c1cc(NC(=O)c2sccc2C)ccc1N1CCOCC1,-,-,-,-,-
Cc1cc(C(=O)Nc2ccccc2)oc1C,-,.,15.8µM,-,-
CCNC(=S)N/N=C(\C)c1cccc(OC)c1,?,-,-,-,-
O=C(CSc1n[nH]c(-c2cccs2)n1)NCc1cccs1,-,-,-,-,-
Cc1cc(C)c2c(=O)n(CC(=O)NCCCN3CCOCC3)sc2n1,?,-,-,?,6.31µM
COc1ccccc1-c1cc(C(F)(F)F)nc(S(=O)(=O)CCCC(=O)O)n1,?,-,-,-,-
SMILES,Sm TGR inh,Giardia FBPA inh,LmPK inh,RE007 growth inh,TbPYK inhibitor
CN(CC(=O)NCc1ccc(F)cc1)Cc1ccc(Br)cc1,-,-,-,-,-
COc1ccc(S(=O)(=O)N(C)C(C)CCc2ccco2)cc1 (stereo unspecified),20µM,-,-,-,-
CCc1nnc(NC(=O)CSc2nc3c([nH]c4ccccc43)c(=O)n2-c2ccc(C)cc2)s1,-,.,.,.,-
O=C1[C@@H]2CSCN2C(=O)CN1Cc1ccccc1F,-,-,-,-,-
COc1cc2ccc(=O)oc2c(O)c1O,.,25µM,.,-,?
O=C(CSc1nc(SCC(=O)NCc2ccccc2)n(-c2ccccc2)n1)NCc1ccccc1,?,-,-,-,-
COc1ccc(C2=NO[C@H]3C[C@](C(=O)NC(C)C)(S(=O)(=O)c4ccccc4)C[C@@H]23)cc1,?,-,-,-,-
Oc1ccc(-c2cn3ccccc3n2)cc1,-,-,22µM,-,-
Cc1ccccc1-c1noc(-c2ccc(NCc3cccnc3)c([N+](=O)[O-])c2)n1,-,.,.,.,-
